Results taken from PMC5540273 (PLoS ONE, 2017).

Tests used:
Settings in all cases: concentration: 1 μM, replicates: in singlicate; n = 1
[1] = system: CDK8
[2] = system: CDK9
[3] = system: CDKL1
[4] = system: CDKL2
[5] = system: CDKL3
[6] = system: CDKL5
[7] = system: CHEK1
[8] = system: CHEK2
[9] = system: CIT
[10] = system: CLK1
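Further: KINOMEscan kinase panel screen.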

Compound	%Inh [1]	%Inh [2]	%Inh [3]	%Inh [4]	%Inh [5]	%Inh [6]	%Inh [7]	%Inh [8]	%Inh [9]	%Inh [10]
FC(F)(F)c1ccc(/C=C/c2cncnc2Nc2ccc3[nH]c(Cc4ccccc4)nc3c2)cc1 [GW709199]	64%	0%	42%	38%	0%	0%	0%	18%	55%	23%
Cc1cccc(Nc2nc(N[C@H]3CCNC3)ncc2C(N)=O)c1.Cl [GSK2197149]	0%	7%	12%	7%	0%	0%	52%	71%	76%	51%
CCn1c(-c2nonc2N)nc2c(C#CC(C)(C)O)nc(OC[C@H](N)c3ccccc3)cc21 [GSK943949]	4%	0%	0%	0%	0%	12%	0%	0%	61%	24%
CC(C)(C)c1ccc2nccc(Nc3cccc(O)c3)c2c1 [GW856795]	68%	0%	8%	0%	19%	0%	74%	0%	21%	17%
COc1cccc(C2=C(Nc3ccc(Cl)c(C(=O)O)c3)C(=O)NC2=O)c1 [SB-390769]	0%	0%	47%	25%	100%	6%	0%	0%	40%	12%
COc1cc(Nc2ncc3c(C)nc(-c4cc5ccccc5[nH]4)n3n2)cc(OC)c1OC [GW869516]	44%	0%	46%	1%	8%	0%	0%	0%	100%	88%
Cc1ccc(C(=O)N2CC[C@@H](O)C2)cc1-n1c(C)cc(OCc2ccc(F)cc2F)c(Br)c1=O	0%	1%	14%	0%	1%	0%	0%	6%	6%	5%
NCCCC(NC(=O)c1cc(Br)c(-c2ccnc3[nH]ccc23)s1)c1ccccc1.O=C(O)C(F)(F)F.O=C(O)C(F)(F)F (centres unmarked) [GSK1287544]	27%	4%	0%	40%	0%	0%	0%	0%	90%	51%
